40 compounds from PubChem BioAssay (NCATS) can be followed below.

Molecules are shown by their SMILES. Inconclusive results are not listed. Values without a mark were called inactive. Calls follow the shape of the dose curve; as a rule, active = well fitted curve in either direction with a large enough effect (not every such curve was filed as active); inconclusive = small, poorly fitted or top-dose-only effect, or another doubt; inactive = flat fitted curve, though single readings scatter.
% is scaled to controls: 0 for no effect and ±100 for the full control effect.

A short description of the first test: AP1 Signaling Pathway (AID 357). The conditions noted are these: ME-180 (cervical carcinoma) AP-1-bla reporter, EGF-induced, beta-lactamase ratio, 5 h; at 17.2 µM (top of the series) unless noted. The procedure, abridged:
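ME-180 cells with beta-lactamase reporter under AP-1 response element, stimulated with EC50 EGF; compounds tested in titration series, 5 h at 37 °C. CCF4 substrate added 2.5 h at room temperature; 460/530 nm emission ratio gave %activity and AC50.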
Turning to `COc1ccc(C2=Nn3c(nnc3-c3ccccc3)SC2)cc1OC`, the activity change, negative = inhibition is -10.8%.
For the compound `CCOC(=O)C1=C(C)N=C2SC(C)C(=O)N2C1c1cccc(F)c1` (stereo not given), the activity change, negative = inhibition is -17.6%.
Consider `COc1ccc(-n2ncc3c(NCCCn4ccnc4)ncnc32)cc1`, for which the activity change, negative = inhibition was -7.88%.
As to `COc1cc(C2Nc3cccc4cccc(c34)N2)cc(OC)c1OC(C)=O`, the activity change, negative = inhibition was 19.9%.
Still for that read-out and setting: as for `Cc1sccc1C1C(C#N)=C(N)SC(N)=C1C#N`, the figure is -12.4%; as for `CCN(CC)S(=O)(=O)c1cccc2c(N(C)C)cccc12`, -13.4%; as for `COc1ccc2[nH]cc(C(=O)CN(C)CCc3ccc(OC)c(OC)c3)c2c1`, -10.3%.
Turning to `CC(=O)c1cc(C#N)c(SCC(=O)C(C)(C)C)nc1C`, the activity change, negative = inhibition was -4.83%.
For the compound `CCSc1nnc(N(CCC#N)CCC#N)s1`, the activity change, negative = inhibition is 8.14%.
On to `CCOc1ccc(Cc2nc(N)nc(N)n2)cc1`, for which the activity change, negative = inhibition is -3.76%.
Same read-out and setting: under `Clc1ccc(-c2cn3c(n2)CCC3)cc1` stands 4.83%.
Regarding `COC(=O)CSc1nnc2n(-c3ccc(OC)cc3)c(=O)c3c4c(sc3n12)CCCCC4`, the activity change, negative = inhibition is -16%.
For `Nc1ncnc2nc(SCc3ccccc3)[nH]c12`, the activity change, negative = inhibition is -9.21%.
For `COc1cccc(C2/C(=C(/O)c3cnn(-c4ccccc4)c3C)C(=O)C(=O)N2CCN(C)C)c1` (stereo not given), the activity change, negative = inhibition is 3.35%.
With `CC(C)COc1nc2ccccc2nc1C(C#N)C(=O)NC1CCCCC1` (stereo not given), the activity change, negative = inhibition was -1.14%.
Turning to `CCN(CC)c1nc(N2CCOCC2)c(C#N)c2c1CN(C)CC2`, the activity change, negative = inhibition was -1.52%.
For `Cc1nn2c(-c3ccc(Cl)cc3)nnc2s1`, the activity change, negative = inhibition was -4.06%.
In the case of `Cn1c(NCCN2CCCCC2)cc(=O)n(C)c1=O`, the activity change, negative = inhibition is 6.19%.
As to `CCCOc1ccc(N2C(=O)CC(N(Cc3ccc(S(N)(=O)=O)cc3)C(=O)CC)C2=O)cc1` (stereo not given), the activity change, negative = inhibition is -6.51%.
Still for that read-out and setting: as for `CCOC(=O)c1c(CN2CCN(CCO)CC2)n(C)c2cc(Br)c(OC)cc12`, the figure is 19.8%; as for `CCC(=O)N[C@@H]1CC(C(C)(C)NC(=O)CC)CC=C1C` (stereo not given in full), 8.41%; as for `CC1CCCCN1C(=O)C12CCC(C)(/C(=N/O)C1)C2(C)C` (stereo not given), -2.56%.
With `COC(=O)c1[nH]c(C)c(/C(O)=C2\C(=O)C(=O)N(CCN3CCOCC3)C2c2cccnc2)c1C` (stereo not given), the activity change, negative = inhibition was 0.561%.
As to `O=C(O)CC(C(=O)OCCOc1ccccc1)N1CCOCC1` (stereo not given), the activity change, negative = inhibition is -4.83%.
`O=C(c1cccc(Cl)c1)N1CCN(C(=O)c2ccccc2F)CC1`: the activity change, negative = inhibition was -14.3%.
With `N#CC1=C(N)OC2=C(C(=O)CCC2)C1CCc1ccccc1` (stereo not given), the activity change, negative = inhibition was -2.2%.
Still for that read-out and setting: as for `CN/C(=C/[N+](=O)[O-])NCCSCc1ccc(CN(C)C)o1`, the figure is -15.4%; as for `COc1ccc(C(CC(=O)O)NC(=O)OC(C)(C)C)cc1` (stereo not given), 12.1%.
In the case of `COC(=O)c1ccc(Cn2c(O)c(N=O)c3ccccc32)o1`, the activity change, negative = inhibition was -14.4%.
Turning to `Cc1cc(C)n(CC(=O)c2ccccc2)c(=O)c1C#N`, the activity change, negative = inhibition is 17.1%.
Same read-out and setting: as for `Nc1nnc(CSc2ccc(Cl)cc2)s1`, the figure is 18.1%; as for `CN(C)CCNC(=O)C12CC3(C)CC(C)(CC(C)(C3)C1)C2`, 7.28%; as for `CCCc1nnc(NC(=O)c2c(O)c3c([nH]c2=O)CCCC3)s1`, -4.44%.
For `Fc1cnc(N2CCOCC2)nc1NCc1ccccc1`, the activity change, negative = inhibition was 10.9%.
As to `CCN1CCc2c(C#N)c(NCc3ccccc3)nc(N(CC)CC)c2C1`, the activity change, negative = inhibition was 2.07%.
With `Cc1sc(-n2c(C)ccc2C)c(C#N)c1C`, the activity change, negative = inhibition was -5.35%.
Still for that read-out and setting: under `COC(=O)c1ccc(C2/C(=C(\O)c3cccc(OC)c3)C(=O)C(=O)N2CCCN(C)C)cc1` (stereo not given) stands 2.5%.
As for `Cc1[nH]c2ccc3c(ncn3CCC#N)c2c1C`, the activity change, negative = inhibition is 0.919%.
As to `COC(=O)c1sccc1NC(=O)c1c(C)cc(=O)oc1C`, the activity change, negative = inhibition is 9.11%.
For `CN(C)S(=O)(=O)Nc1ccc(NS(=O)(=O)N(C)C)c(S(=O)(=O)c2ccccc2)c1`, the activity change, negative = inhibition was -9.87%.

Another test can be described thus: NFAT Signaling Pathway (AID 444).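 Also: carbachol stimulus at about its EC50 of 1 µM final.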 The conditions noted are these: Jurkat NFAT-bla M1, carbachol, beta-lactamase ratio, 5 h; at 17.2 µM (top of the series) unless noted. In outline:
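Jurkat cells carrying an NFAT-driven β-lactamase reporter and co-transfected muscarinic M1 receptor were treated with compound plus carbachol (1 uM final, an EC50 level) for 5 h at 37 °C. CCF4 loading followed for 1 h at RT; 460/530 nm ratio gave %activity.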
Consider `COc1ccc(C2=Nn3c(nnc3-c3ccccc3)SC2)cc1OC`, for which the activity change, negative = inhibition was -10.8%.
With `CCOC(=O)C1=C(C)N=C2SC(C)C(=O)N2C1c1cccc(F)c1` (stereo not given), the activity change, negative = inhibition was 7.16%.
Take `COc1ccc(-n2ncc3c(NCCCn4ccnc4)ncnc32)cc1`: the activity change, negative = inhibition is -15.7%.
Still for that read-out and setting: under `COc1cc(C2Nc3cccc4cccc(c34)N2)cc(OC)c1OC(C)=O` stands 3.51%.
`Cc1sccc1C1C(C#N)=C(N)SC(N)=C1C#N`: the activity change, negative = inhibition is 15%.
Same read-out and setting: under `CCN(CC)S(=O)(=O)c1cccc2c(N(C)C)cccc12` stands -17.2%.
As to `COc1ccc2[nH]cc(C(=O)CN(C)CCc3ccc(OC)c(OC)c3)c2c1`, the activity change, negative = inhibition is 11.6%.
Still for that read-out and setting: under `CC(=O)c1cc(C#N)c(SCC(=O)C(C)(C)C)nc1C` stands -23.2%; under `CCSc1nnc(N(CCC#N)CCC#N)s1`, -7.48%; under `CCOc1ccc(Cc2nc(N)nc(N)n2)cc1`, 6.51%.
On the same count and under the same terms, as for `Clc1ccc(-c2cn3c(n2)CCC3)cc1`, the figure is -26.9%; as for `COC(=O)CSc1nnc2n(-c3ccc(OC)cc3)c(=O)c3c4c(sc3n12)CCCCC4`, -18.9%; as for `Nc1ncnc2nc(SCc3ccccc3)[nH]c12`, -4.19%.
In the case of `COc1cccc(C2/C(=C(/O)c3cnn(-c4ccccc4)c3C)C(=O)C(=O)N2CCN(C)C)c1` (stereo not given), the activity change, negative = inhibition is -7.78%.
Regarding `CC(C)COc1nc2ccccc2nc1C(C#N)C(=O)NC1CCCCC1` (stereo not given), the activity change, negative = inhibition is 0.574%.
In the case of `CCN(CC)c1nc(N2CCOCC2)c(C#N)c2c1CN(C)CC2`, the activity change, negative = inhibition was 12.3%.
As to `Cc1nn2c(-c3ccc(Cl)cc3)nnc2s1`, the activity change, negative = inhibition is -5.76%.
Regarding `Cn1c(NCCN2CCCCC2)cc(=O)n(C)c1=O`, the activity change, negative = inhibition is -24.7%.
Turning to `CCCOc1ccc(N2C(=O)CC(N(Cc3ccc(S(N)(=O)=O)cc3)C(=O)CC)C2=O)cc1` (stereo not given), the activity change, negative = inhibition is 20.1%.
Same read-out and setting: as for `CCOC(=O)c1c(CN2CCN(CCO)CC2)n(C)c2cc(Br)c(OC)cc12`, the figure is 29.2%; as for `CCC(=O)N[C@@H]1CC(C(C)(C)NC(=O)CC)CC=C1C` (stereo not given in full), 6.85%; as for `CC1CCCCN1C(=O)C12CCC(C)(/C(=N/O)C1)C2(C)C` (stereo not given), 6.34%.
Still for that read-out and setting: as for `COC(=O)c1[nH]c(C)c(/C(O)=C2\C(=O)C(=O)N(CCN3CCOCC3)C2c2cccnc2)c1C` (stereo not given), the figure is -7.81%.
Still for that read-out and setting: as for `O=C(O)CC(C(=O)OCCOc1ccccc1)N1CCOCC1` (stereo not given), the figure is -6.82%; as for `O=C(c1cccc(Cl)c1)N1CCN(C(=O)c2ccccc2F)CC1`, 0.199%.
Regarding `N#CC1=C(N)OC2=C(C(=O)CCC2)C1CCc1ccccc1` (stereo not given), the activity change, negative = inhibition was -13.6%.
In the case of `CN/C(=C/[N+](=O)[O-])NCCSCc1ccc(CN(C)C)o1`, the activity change, negative = inhibition is -27.6%.
Regarding `COc1ccc(C(CC(=O)O)NC(=O)OC(C)(C)C)cc1` (stereo not given), the activity change, negative = inhibition is -0.371%.
As to `COC(=O)c1ccc(Cn2c(O)c(N=O)c3ccccc32)o1`, the activity change, negative = inhibition was 18.3%.
Still for that read-out and setting: as for `Cc1cc(C)n(CC(=O)c2ccccc2)c(=O)c1C#N`, the figure is -3.95%.
For the compound `Nc1nnc(CSc2ccc(Cl)cc2)s1`, the activity change, negative = inhibition is -0.614%.
For the compound `CN(C)CCNC(=O)C12CC3(C)CC(C)(CC(C)(C3)C1)C2`, the activity change, negative = inhibition is -25.2%.
Consider `CCCc1nnc(NC(=O)c2c(O)c3c([nH]c2=O)CCCC3)s1`, for which the activity change, negative = inhibition was -18.4%.
With `Fc1cnc(N2CCOCC2)nc1NCc1ccccc1`, the activity change, negative = inhibition was -3.23%.
The same measure, in the same setting: as for `CCN1CCc2c(C#N)c(NCc3ccccc3)nc(N(CC)CC)c2C1`, the figure is 1.29%; as for `Cc1sc(-n2c(C)ccc2C)c(C#N)c1C`, -9.11%.
As for `COC(=O)c1ccc(C2/C(=C(\O)c3cccc(OC)c3)C(=O)C(=O)N2CCCN(C)C)cc1` (stereo not given), the activity change, negative = inhibition is 3.34%.
With `Cc1[nH]c2ccc3c(ncn3CCC#N)c2c1C`, the activity change, negative = inhibition was 9.51%.
`COC(=O)c1sccc1NC(=O)c1c(C)cc(=O)oc1C`: the activity change, negative = inhibition was 8.6%.
Consider `CN(C)S(=O)(=O)Nc1ccc(NS(=O)(=O)N(C)C)c(S(=O)(=O)c2ccccc2)c1`, for which the activity change, negative = inhibition was -5.57%.
